Shown is part of a subset that was picked to be rich in the strongest signals.
Assays:
Assay in all cases: glycan array binding signal (z-score within array); higher = stronger binding
Settings in all cases: glycan notation: IUPAC condensed, linker removed
[1] = target: GlcA(b1-3)GlcNAc
Procedure, shortened: (§1)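 Columns mapping to the same glycan were averaged after glycan names were converted to IUPAC-condensed notation. The data come from 3228 arrays in the Consortium for Functional Glycomics database, limited to those with an available protein sequence. Binding is reported as a within-array Z-score averaged across arrays of one protein sequence and across linkers.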

[2] = target: GlcNAc(b1-2)Man(a1-3)[GlcNAc(b1-2)Man(a1-6)]Man(b1-4)GlcNAc(b1-4)[Fuc(a1-6)]GlcNAc
Procedure, shortened: as §1

[3] = target: GlcNAc(b1-2)[GlcNAc(b1-4)]Man(a1-3)[GlcNAc(b1-4)][GlcNAc(b1-2)Man(a1-6)]Man(b1-4)GlcNAc(b1-4)GlcNAc
Procedure, shortened: as §1

[4] = target: GlcNAc(b1-2)[GlcNAc(b1-6)]Man(a1-6)[GlcNAc(b1-2)Man(a1-3)][GlcNAc(b1-4)]Man(b1-4)GlcNAc(b1-4)GlcNAc
Procedure, shortened: as §1

[5] = target: GlcNAc(b1-4)GlcNAc(b1-4)GlcNAc
Procedure, shortened: as §1

[6] = target: GlcNAc(b1-4)[GlcNAc(b1-6)]GalNAc
Procedure, shortened: as §1

[7] = target: Kdn(a2-3)Gal(b1-3)GalNAc
Procedure, shortened: as §1

[8] = target: Kdn(a2-3)Gal(b1-4)GlcNAc
Procedure, shortened: as §1

[9] = target: Kdn(a2-6)Gal(b1-4)GlcNAc
Procedure, shortened: as §1

[10] = target: Neu5Ac(a2-3)Gal(b1-3)GalNAc(b1-4)[Neu5Ac(a2-8)Neu5Ac(a2-3)]Gal(b1-4)Glc
Procedure, shortened: as §1

[11] = target: Neu5Ac(a2-3)Gal(b1-3)GlcNAc(b1-3)GalNAc
Procedure, shortened: as §1

[12] = target: Neu5Ac(a2-3)GalNAc
Procedure, shortened: as §1

[13] = target: Neu5Ac(a2-6)Gal
Procedure, shortened: as §1

[14] = target: Neu5Ac(a2-6)Gal(b1-4)GlcNAc(b1-2)Man(a1-3)[Man(a1-6)]Man(b1-4)GlcNAc(b1-4)GlcNAc
Procedure, shortened: as §1

[15] = target: Neu5Ac(a2-6)Gal(b1-4)GlcNAc6S
Procedure, shortened: as §1

[16] = target: Neu5Ac(a2-6)GalNAc(b1-4)GlcNAc
Procedure, shortened: as §1

[17] = target: Neu5Ac(a2-8)Neu5Ac
Procedure, shortened: as §1

[18] = target: Neu5Gc(a2-6)Gal(b1-4)GlcNAc
Procedure, shortened: as §1

[19] = target: Neu5Gc(b2-6)Gal(b1-4)GlcNAc
Procedure, shortened: as §1

B1: SEX4 (Arabidopsis thaliana), Q944A8 (protein)
chain: TQAMGAVLTYRHELGMNYNFIRPDLIVGSCLQTPEDVDKLRKIGVKTIFCLQQDPDLEYFGVDISSIQAYAKKYSDIQHIRCEIRDFDAFDLRMRLPAVVGTLYKAVKRNGGVTYVHCTAGMGRAPAVALTYMFWVQGYKLMEAHKLLMSKRSCFPKLDAIRNATIDILTGLKRKTVTLTLKDKGFSRVEISGLDIGWGQRIPLTLGKGTGFWILKRELPEGQFEYKYIIDGEWTHNEAEPFIGPNKDGHTNNYAKVVDDPTSVDGTTRERLSSEDPELLEEERSKLIQFLETCSEAEV
- glycan array binding signal (z-score) [1]: 16
- glycan array binding signal (z-score) [2]: 3.1
- glycan array binding signal (z-score) [3]: 0.008
- glycan array binding signal (z-score) [4]: -0.06
- glycan array binding signal (z-score) [5]: -0.388
- glycan array binding signal (z-score) [6]: -0.489
- glycan array binding signal (z-score) [7]: 0.126
- glycan array binding signal (z-score) [8]: 0.514
- glycan array binding signal (z-score) [9]: -0.36
- glycan array binding signal (z-score) [10]: 0.161
- glycan array binding signal (z-score) [11]: 2.39
- glycan array binding signal (z-score) [12]: -0.529
- glycan array binding signal (z-score) [13]: -0.496
- glycan array binding signal (z-score) [14]: 2.32
- glycan array binding signal (z-score) [15]: 2.46
- glycan array binding signal (z-score) [16]: -0.017
- glycan array binding signal (z-score) [17]: -0.065
- glycan array binding signal (z-score) [18]: 0.489
- glycan array binding signal (z-score) [19]: -0.09

— the supplement of paper PMC8728848
